# Compounds with a hit are over-represented: about 1.9% of the library has one in this group of screens.
# BaF3 parental – counter-screen for JAK2V617F inhibitors: parental Ba/F3 viability inhibitors; AID 1486; CellTiter-Glo ATP luminescence; 220,000 tested, 1.1% active; inhibition, % at 5.6 µM;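 active = inhibition above a per-campaign cutoff, the mean inhibition of all tested compounds plus 3 SD, cut at about 27% in these data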;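 also: 0% = DMSO wells and 100% = JAK Inhibitor I control wells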
# Ba/F3 V617F tox – loss of viability in JAK2V617F-driven Ba/F3 cells. inhibition, % at 5.6 µM. 220,000 tested, 1.1% active. Ba/F3 EpoR-JAK2V617F viability, ATP luminescence;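 active = inhibition above the campaign mean plus 3 SD over all tested compounds, cut at about 24% in these data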;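 also: cytokine-independent growth of Ba/F3 cells driven by EpoR plus mutant JAK2; 0% = DMSO-treated cells and 100% = JAK inhibitor I control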
# KLF5 inh – kruppel-like factor 5 inhibition; 290,000 tested, 0.23% active; inhibition, % at 5 µM; AID 1700; DLD-1 KLF5 promoter-luciferase reporter, luminescence;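 active = inhibition above a per-plate limit of that plate's mean compound inhibition plus 3 SD, cut at about 60% in these data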;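 also: 0% = DMSO wells and 100% = LY294002 at 200 µM; higher means less KLF5 promoter-driven luciferase light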
# IEC-6 tox-1 – kills IEC-6 intestinal cells in KLF5 counter-screen; AID 1825; inhibition, % at 5 µM; IEC-6 cytotoxicity, luminescence viability; 290,000 tested, 0.78% active;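 also: 0% = plate median of test compound wells and 100% = cytotoxic reference compound wells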
# APP 5UTR inh – APP translation inhibition; inhibition, % at 2 µM; 190,000 tested, 0.82% active; SH-SY5Y APP 5'UTR-luciferase reporter, luminescence; AID 1285;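 active = inhibition above a set limit, derived from the sample mean plus 3 SD, cut at about 45% in these data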
# BaF3 parental 2 – parental Ba/F3 viability inhibition for JAK2V617F counter-screen. shares compounds with Ba/F3 V617F tox. CellTiter-Glo luminescence; cells kept alive by added IL-3. inhibition, % at 5.6 µM. 580 tested, 31% active;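 active = cell growth inhibition above the hit limit set in the earlier mutant JAK2 cell screen, cut at about 27% in these data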;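 also: plate controls were DMSO-treated cells for no effect and JAK Inhibitor I control wells for full effect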
# JAK2V617F confrm – Ba/F3 EpoR-JAK2V617F viability loss, confirmation; shares compounds with Ba/F3 V617F tox; CellTiter-Glo luminescence; inhibition, % at 5.6 µM; 580 tested, 66% active; AID 1521;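 active = mean inhibition above the hit cutoff derived in the earlier primary screen, cut at about 25% in these data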;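 also: 0% = DMSO-treated cells and 100% = JAK inhibitor I control wells; higher means lower luminescence from reduced cell ATP and viability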
# KLF5 inh confirm – confirmation of KLF5 inhibitors; shares compounds with KLF5 inh; DLD-1 KLF5 promoter firefly luciferase reporter, luminescence; inhibition, % at 4 µM; 610 tested, 79% active;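 active = inhibition above a set limit taken from the earlier primary screen, cut at about 63% in these data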;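 also: 0% = DMSO wells and 100% = LY294002 at 200 µM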
# IEC-6 tox-2 – rat IEC-6 cytotoxicity, KLF5 inhibitor counter-screen | IEC-6 rat intestinal cells, viability luminescence | inhibition, % at 4 µM | shares compounds with KLF5 inh | 610 tested, 56% active; in the data active = inhibition above about 23%;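 also: cells exposed to compounds for 48 hours before viability read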
# IEC-6 cytotox cf – confirmation of cytotoxic compounds in rat IEC-6 intestinal epithelial cells | shares compounds with IEC-6 tox-1 | IEC-6 rat intestinal epithelial viability, luminescence | inhibition, % at 5 µM | 1,900 tested, 63% active | AID 1907;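 also: 0% = vehicle and 100% = reference cytotoxic drug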
# * hit, by the source's call; nt = no result shown. Rule as the data show it, unless noted: active = inhibition above about 22%; inactive = the rest.
SMILES,BaF3 parental,Ba/F3 V617F tox,KLF5 inh,IEC-6 tox-1,APP 5UTR inh,BaF3 parental 2,JAK2V617F confrm,others
Cc1ccc(NC(=O)CCn2c(=O)c3cccn3c3ccccc32)c(C)c1,nt,nt,-23.0,-7.5,nt,nt,nt,
O=C(Nc1nc(-c2ccccn2)cs1)c1ccccc1-n1cnnn1,62.6*,66.5*,71.1*,90.2*,nt,nt,nt,KLF5 inh confirm=75.7*;IEC-6 tox-2=58.6*;IEC-6 cytotox cf=69.9*
CCCNC(=O)c1nnsc1S(=O)(=O)c1ccc(Cl)cc1,22.8,93.6*,-6.0,26.2*,94.6*,95.5*,98.4*,IEC-6 cytotox cf=22.1*
O=C(Nc1ccc(S(=O)(=O)N2CCCC2)cc1)c1ccc(CN2CCc3ccccc3C2)cc1,9.0,6.1,-14.3,1.0,10.8,nt,nt,
O=C(Cc1ccccc1)Nc1scc(-c2ccccc2)c1C(=O)N1CCOCC1,8.5,4.2,18.3,-3.2,3.7,nt,nt,
Cc1ccc(C(=O)N/N=C/c2ccc(-c3cccc(C(F)(F)F)c3)o2)cn1,-1.6,39.0*,35.3,28.0*,nt,57.8*,91.3*,IEC-6 cytotox cf=37.3*
Cc1cccc(C(=O)NN/C=C/C(=O)c2ccccc2)c1,nt,nt,-29.6,8.5,nt,nt,nt,
CN1CCN(S(=O)(=O)c2cc([N+](=O)[O-])ccc2N/N=C/c2ccc(Cl)cc2)CC1,8.2,3.4,3.7,5.4,nt,nt,nt,
CC(=O)c1cccc(CN2CCN(C3CCCC3)C(CCO)C2)c1 (centres undefined),-0.6,0.4,7.4,0.4,-2.2,nt,nt,
Cc1ccc(OCCN2C(=O)C(=O)c3cc(C)ccc32)cc1,7.1,24.8*,-31.6,90.6*,84.3*,57.4*,99.5*,IEC-6 cytotox cf=46.4*
O=C(c1ccc(F)cc1)N1CCN(C2=NS(=O)(=O)c3ccccc32)CC1,nt,nt,-23.6,0.7,nt,nt,nt,
Cc1cc(NC(=O)CCC(=O)N(Cc2ccco2)C2(C(=O)NC3CCCC3)CCCCC2)no1,nt,nt,-7.6,-2.3,nt,nt,nt,
COc1ccc(CS(=O)(=O)/C(Cl)=C(/Cl)C(=O)Nc2ccc(OC)nc2)cc1,4.9,31.8*,44.7,87.7*,84.0*,99.3*,99.1*,IEC-6 cytotox cf=29.2*
Cc1cccc(NC(=S)N(CCN(C)C)Cc2cc3cccc(C)c3[nH]c2=O)c1,1.7,-3.7,-24.8,-0.6,10.9,nt,nt,
O=C1C=C(Nc2ccc(O)cc2)C(=O)c2ccccc21,3.2,49.2*,-127.7,25.2*,nt,22.5,76.2*,IEC-6 cytotox cf=7.0
COc1ccc2[nH]c(C(=O)N/N=C/c3ccc(OC)c(O)c3)cc2c1,nt,nt,65.0*,30.3*,nt,nt,nt,KLF5 inh confirm=68.6*;IEC-6 tox-2=2.2;IEC-6 cytotox cf=10.1
CC(=O)Nc1ccc(OCCC[n+]2ccccc2)cc1,-1.1,-5.7,-32.8,-2.7,9.1,nt,nt,
C/C(=N\NC(=O)c1nnn(-c2nonc2N)c1-c1ccccc1)c1ccccc1O,nt,nt,62.0*,96.2*,nt,nt,nt,KLF5 inh confirm=85.4*;IEC-6 tox-2=62.6*;IEC-6 cytotox cf=74.7*
O=C(N/N=C/c1c(O)ccc2ccccc12)c1ccc[n+](CCO)c1,-2.1,1.5,-13.9,0.1,-0.4,nt,nt,
CCOc1ccc2c(c1)C(C)=CC(C)(C)N2S(=O)(=O)c1ccc(C)cc1,76.9*,78.8*,67.9*,89.8*,95.1*,nt,nt,KLF5 inh confirm=90.7*;IEC-6 tox-2=54.5*;IEC-6 cytotox cf=59.4*
CN(C)CCCNC(=O)c1ccc(-c2nc(-c3ccc(Cl)cc3)cs2)cc1,46.4*,100.8*,-123.2,6.8,-30.6,nt,nt,
CCOC(=O)N1CCN(c2c(F)cc3[nH]c(=S)[nH]c3c2Br)CC1,12.3,27.8*,-27.0,5.5,14.6,6.8,25.3*,
COc1ccc(C2=Nc3cccc4cccc(c34)N2)cc1,-3.1,-4.2,-18.8,4.5,-1.5,nt,nt,
CSc1ncccc1C(=O)OCC(=O)c1cc(C)n(CC2CCCO2)c1C (centres undefined),1.7,-1.6,-79.3,-1.1,nt,nt,nt,
Cc1cccc(C)c1OCCNC(=O)C(=O)NCc1ccco1,80.5*,76.8*,65.3*,77.1*,84.8*,nt,nt,KLF5 inh confirm=82.6*;IEC-6 tox-2=61.3*;IEC-6 cytotox cf=59.0*
SMILES,BaF3 parental,Ba/F3 V617F tox,KLF5 inh,IEC-6 tox-1,APP 5UTR inh,BaF3 parental 2,JAK2V617F confrm,others
O=C(Nc1ccccc1)C1=C(c2ccccc2)S(=O)(=O)CCS1(=O)=O,1.0,84.6*,23.9,27.9*,87.0*,66.1*,100.1*,IEC-6 cytotox cf=23.5*
CC(C)C(=O)Nc1ccc(C(=O)NCc2cccnc2)cc1,20.5,59.7*,-24.9,61.9*,-21.0,35.0*,98.8*,IEC-6 cytotox cf=23.3*
N=c1c2c(-c3ccccc3)c(-c3ccccc3)n(Cc3ccccc3)c2ncn1CCO,4.1,26.6*,75.7*,1.7,77.8*,0.6,22.7,KLF5 inh confirm=56.8;IEC-6 tox-2=22.1*
N#Cc1nc(COc2ccc(F)cc2)oc1N1CCN(Cc2ccccc2)CC1,2.5,-1.1,12.6,5.4,4.7,nt,nt,
Nc1nnnn1/N=C/C(Br)=C/c1ccccc1,-1.6,73.7*,10.1,100.7*,90.7*,105.3*,99.7*,IEC-6 cytotox cf=54.4*
Cc1nc2ccccc2n1CC(O)COC1CCCCC1 (centres undefined),2.3,-4.2,-14.7,-6.5,14.2,nt,nt,
COc1ccc(-n2c(=O)c3ccccc3n(CC(=O)Nc3ccccc3OC)c2=O)cc1,5.2,1.5,-25.8,0.9,4.3,nt,nt,
CN1CCN(Cc2cc(COCc3ccccc3)c3cccnc3c2O)CC1,16.0,37.8*,20.1,5.3,72.3*,4.7,28.5*,
CCOc1ccccc1C(=O)Nc1ccsc1C(=O)OC,15.7,53.6*,12.0,31.9*,84.8*,58.1*,93.9*,IEC-6 cytotox cf=52.5*
COc1ccc(C)cc1S(=O)(=O)N1CCN(C(=O)c2ncoc2-c2ccccc2C)CC1,nt,nt,-8.0,8.6,nt,nt,nt,
COc1ccc(-c2cnc3c(c2)CCC3(C#N)C#N)cc1,8.7,38.3*,18.7,69.9*,62.5*,1.1,77.7*,IEC-6 cytotox cf=5.8
Cc1ccc(NC(=O)C(=O)NCc2ccc(/C=C(/C#N)C(=O)NCc3cccnc3)o2)cc1,7.6,3.7,-34.0,-3.2,7.7,nt,nt,
CCN1CCN(c2c(Cl)cccc2NC(=O)c2ccc([N+](=O)[O-])o2)CC1,nt,nt,5.3,0.5,nt,nt,nt,
COc1ccc(CCC(N)=O)cc1OC,9.0,2.2,70.4*,1.5,1.1,nt,nt,KLF5 inh confirm=-5.4;IEC-6 tox-2=-9.9
C(=N\Nc1nc2ccccc2[nH]1)/c1ccccn1,25.9,31.4*,86.1*,9.2,-71.5,24.2,36.4*,KLF5 inh confirm=70.0*;IEC-6 tox-2=46.3*
COc1ccccc1N(C(=O)CCl)c1cn(C(C)=O)c2ccccc12,-1.0,74.9*,-7.4,56.8*,nt,4.1,86.9*,IEC-6 cytotox cf=23.3*
CCNC(=S)N/N=C(\C)c1ccc(N2CCOCC2)cc1,7.9,2.1,-13.8,4.7,5.5,nt,nt,
CC(NS(=O)(=O)c1ccc2c(c1)C(=O)c1cc(S(=O)(=O)NC(C)C(=O)O)ccc1-2)C(=O)O (centres undefined),nt,nt,-11.6,-3.1,nt,nt,nt,
CCOc1ccc2nc(SCC(=O)NC(=O)C(C)C)sc2c1,14.7,51.0*,-43.7,-0.7,7.1,-3.0,-2.5,

# Source: PubChem (several laboratories)
